Screening results deposited in PubChem BioAssay by several laboratories.
Cav3 T inh – blocks human Cav3.2 T-type calcium channel | Cav3.2-expressing cells, Fluo-4 calcium fluorescence FDSS; hits give low values | 100,000 tested, 4% active | B-score at 10 µM;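 active means single-dose well whose peak fluorescence ratio is a statistical outlier from its plate by either plate-standardised score or position-corrected B-score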
CYP2C19 activ – increases human CYP2C19 enzyme activity; P33261; recombinant CYP2C19, luciferin-H EGE luminescence; hits give high values; 0 = fully inhibited enzyme, 1 = untreated enzyme; activation factor at 5 µM; 96,000 tested, under 10 active;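 active means activation factor of at least 2 at 5 µM in the primary screen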;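 further: 0 = wells with 2.5 mM tranylcypromine and 1 = vehicle-only wells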
CYP2C9 inh – human CYP2C9 inhibition; 96,000 tested, 20% active; P11712; CYP2C9 Supersomes, luciferin-H conversion, luminescence; inhibition, % at 5 µM;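 active means blocking of liver enzyme CYP2C9 beyond about 50% at 5 µM, limit read from the data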
CYP2C9 activ – increases human cytochrome P450 2C9 activity. P11712. recombinant CYP2C9, luciferin-H conversion, luminescence; hits give high values; factor 1 = untreated enzyme, 0 = blocked. activation factor at 5 µM. 96,000 tested, 1.4% active;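 active means activation factor of 2 or more for CYP2C9 at a 5 µM dose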;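 further: 0 = sulfaphenazole-blocked wells and 1 = vehicle-only wells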
CYP2C19 inh – human CYP2C19 inhibition; P33261; CYP2C19 Supersomes, luciferin-H EGE luminescence, 30 min; inhibition, % at 5 µM; 96,000 tested, 21% active; AID 778;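 active means CYP2C19 inhibition above a set limit at 5 µM in the primary screen, cut at about 50% in these data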;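 further: plate controls were negative control wells for no effect and 2.5 mM tranylcypromine positive control for full effect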
* marks the source's active call; other numbers are inactive results; nt = not tested or not shown. Hits are enriched below; roughly 27% of the tested compounds scored in any of these assays.

SMILES | Cav3 T inh | CYP2C19 activ | CYP2C9 inh | CYP2C9 activ | CYP2C19 inh
CC(C)C(=O)NC(=S)Nc1ccc(S(=O)(=O)N(C)Cc2ccccc2)cc1 | -5.7* | 0.6 | 55* | 0.4 | 40
O=C(CSc1ccccn1)Nc1nc2ccc(Br)cc2s1 | 0.051 | 0.8 | 22 | 0.8 | 25
CCCOC(=S)N/C(=N\S(=O)(=O)c1ccccc1)c1ccccc1 | -3.1 | 0.6 | 67* | 0.3 | 37
O=C(/C=C/c1ccc(O)c(O)c1)O[C@H](Cc1ccc(O)c(O)c1)C(=O)O | 0.79 | nt | nt | nt | nt
CCCCOC(=O)c1ccc(NS(=O)(=O)c2cc(-c3nnnn3CC)ccc2OC)cc1 | -1.2 | 0.9 | 71* | 0.3 | 12
Cc1c(-c2ccccc2)sc(Br)c1C(=O)N1CCOCC1 | 0.01 | 0.8 | -31 | 1.3 | 24
